Molecules are shown by their SMILES. A number with no mark means an inactive call.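 Rule for the calls: active = activity change under -35% in any replicate well, with more than 20 beads read in that well; inactive = the rest.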

The target in this assay is Caspase recruitment domain-containing protein 9 (Homo sapiens) + E3 ubiquitin-protein ligase TRIM62 (Homo sapiens) (UniProt Q9H257+Q9BVG3). In words: CARD9/TRIM62 protein interaction inhibitors – cell lysate, HEK293FT lysates, Luminex bead ELISA, primary screen (AID 1259341).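 Note: PE anti-Flag signal of Flag-CARD9 captured by myc-TRIM62 beads.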 The following applies: PE fluorescence, hits give low values, concentration not given here. (In general: ELISA stands for enzyme-linked immunosorbent assay.)
Sequence of Caspase recruitment domain-containing protein 9 (Homo sapiens) + E3 ubiquitin-protein ligase TRIM62 (Homo sapiens) (Q9BVG3 whole entry, looked up, the tested form may be a part): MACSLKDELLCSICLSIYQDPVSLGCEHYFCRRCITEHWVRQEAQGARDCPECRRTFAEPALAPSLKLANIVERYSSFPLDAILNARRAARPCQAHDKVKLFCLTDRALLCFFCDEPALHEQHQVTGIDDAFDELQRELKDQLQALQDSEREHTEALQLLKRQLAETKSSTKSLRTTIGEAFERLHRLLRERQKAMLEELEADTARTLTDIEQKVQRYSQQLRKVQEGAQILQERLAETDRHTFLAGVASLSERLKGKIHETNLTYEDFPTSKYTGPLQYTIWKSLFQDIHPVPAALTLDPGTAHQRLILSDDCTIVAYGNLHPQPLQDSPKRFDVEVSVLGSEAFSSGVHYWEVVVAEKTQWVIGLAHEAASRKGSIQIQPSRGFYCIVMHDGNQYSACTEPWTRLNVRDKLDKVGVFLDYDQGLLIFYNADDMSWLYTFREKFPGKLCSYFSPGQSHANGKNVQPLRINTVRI
Sequence of Caspase recruitment domain-containing protein 9 (Homo sapiens) + E3 ubiquitin-protein ligase TRIM62 (Homo sapiens) (Q9H257 whole entry, looked up, the tested form may be a part): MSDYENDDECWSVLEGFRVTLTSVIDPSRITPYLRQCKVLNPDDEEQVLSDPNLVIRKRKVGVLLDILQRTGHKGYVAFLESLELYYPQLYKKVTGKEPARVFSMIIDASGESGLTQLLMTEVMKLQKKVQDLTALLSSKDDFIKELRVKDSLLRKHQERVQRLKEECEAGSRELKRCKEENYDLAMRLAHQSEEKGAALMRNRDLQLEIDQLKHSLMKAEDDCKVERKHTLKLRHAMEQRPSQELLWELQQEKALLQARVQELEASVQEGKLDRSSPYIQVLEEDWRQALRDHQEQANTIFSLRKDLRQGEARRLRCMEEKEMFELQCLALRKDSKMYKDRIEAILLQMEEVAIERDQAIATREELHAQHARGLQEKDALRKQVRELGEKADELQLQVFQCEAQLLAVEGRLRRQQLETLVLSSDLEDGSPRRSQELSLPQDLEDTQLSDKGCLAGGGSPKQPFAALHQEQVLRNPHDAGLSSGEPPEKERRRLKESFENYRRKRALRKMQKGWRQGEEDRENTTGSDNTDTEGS
For the compound `C[C@H](CO)N1C[C@H](C)[C@@H](CN(C)CC2CCCCC2)OCCCC[C@H](C)Oc2ccc(NS(=O)(=O)c3cccs3)cc2C1=O`, the activity change, negative = inhibition is 9.64%.
Consider `COc1ccc(-c2nc(C)c(C(C)=O)n2O)cc1OC`, for which the activity change, negative = inhibition was -2.22%.
Turning to `O=C(COC(=O)c1ccc(S(=O)(=O)NCc2ccco2)cc1)Nc1ccc(Cl)cn1`, the activity change, negative = inhibition is -0.897%.
With `CN(c1ccccc1C(=O)NCc1ccco1)S(C)(=O)=O` the figure was -3.12%.
With `CCN1CCN(C(=O)c2cc(-c3ccco3)nc3ccccc23)CC1` the figure was 4.84%; with `Cc1ccc2cc(CN(Cc3ccco3)S(C)(=O)=O)c(=O)[nH]c2c1`, 5.89%; with `O=c1/c(=C/c2ccco2)sc2nc3ccccc3n12`, 0.484%.
As to `CCc1oc2ccccc2c1C(=O)CCN1CCCCC1`, the activity change, negative = inhibition was 2.4%.
Take `O=S(=O)(Nc1nc2ccccc2nc1NCc1ccco1)c1ccccc1`: the activity change, negative = inhibition was 1.68%.
With `COc1ccc(NC(=O)CN(C)C(=O)c2cc(-c3ccco3)nc3ccccc23)cc1` the figure was -8.21%.
As for `Fc1ccc(CSc2nnc(-c3cccnc3)n2Cc2ccco2)cc1`, the figure is 0.116%; as for `NC(=O)c1ccc(CN2C(=O)C3(CCNCC3)Nc3ccccc32)cc1`, -4.33%.
Consider `COc1ccc(S(=O)(=O)Nc2ccc3c(c2)C(=O)N([C@H](C)CO)C[C@H](C)[C@@H](CN(C)CC2CCCCC2)OCCCC[C@H](C)O3)cc1`, for which the activity change, negative = inhibition is 5.92%.
With `O=C(Nc1cccc2nsnc12)c1ccc(-c2cccc(Cl)c2)o1`, the activity change, negative = inhibition was 11.7%.
For `O=C(NCC1CCCO1)c1cc(-c2ccco2)nc2ccccc12` (stereo unspecified), the activity change, negative = inhibition is -3.93%.
With `CCCc1oc(C(=O)O)cc1CN` the figure was -4.57%; with `C[C@H](CO)N1C[C@H](C)[C@H](CN(C)C(=O)C2CCCCC2)OCCCC[C@H](C)Oc2ccc(NS(=O)(=O)c3cccs3)cc2C1=O`, 6.16%.
Take `O=C(Nc1nc(-c2ccccn2)cs1)c1cccc(-n2cnnn2)c1`: the activity change, negative = inhibition was 199%.
As for `N#Cc1c2ccc(OCC(=O)NCc3ccco3)cc2n2ccccc12`, the figure is 0.334%.
With `Cc1ccc(N2C(=O)c3ccccc3C2C(=O)c2ccc(O)cc2O)cc1` (stereo unspecified) the figure was 12.1%; with `O=C(CCN1CCOCC1)c1ccc2c(c1)OCCO2`, 10.8%; with `Nc1ccccc1Sc1nccc(C(F)(F)F)n1`, 3.66%.
Consider `O=C(Nc1nc(-c2ccco2)c(-c2ccco2)s1)c1ccco1`, for which the activity change, negative = inhibition was -9.14%.
For the compound `O=C(Nc1nc(-c2ccco2)c(-c2ccco2)s1)C1CCC1`, the activity change, negative = inhibition was -9.96%.
As for `CCNc1ncc(C(=O)NCCc2nc3c(s2)CCCC3)cn1`, the figure is -3.32%.
With `O=C(O)c1ccc2nc(-c3ccco3)c(-c3ccco3)nc2c1` the figure was -13.9%; with `COc1ccc2nc(-c3ccco3)c(-c3ccco3)nc2c1`, -3.64%.
As for `O=C(COC(=O)c1ccc(F)cc1F)Nc1ncccn1`, the figure is -18.2%; as for `CCC12CCCN3CCc4c(n(c5ccccc45)C(O)(C(=O)OC)C1)C32` (stereo unspecified), -2.25%.
Take `Cc1[nH]c2ccc(Cl)cc2c(=O)c1CN1CCCC1`: the activity change, negative = inhibition was 0.531%.
With `N#CNc1nc(O)cc(=O)[nH]1`, the activity change, negative = inhibition was -9.24%.
Turning to `Cc1ccc(C(=O)Nc2ccc(N3CCC(C(N)=O)(N4CCCCC4)CC3)c(C(=O)O)c2)cc1`, the activity change, negative = inhibition was -42.4%.
As for `O=C1C=C(c2ccccc2)Nc2ccccc2N1`, the figure is 2.64%; as for `Cc1ccc(S(=O)(=O)Nc2ccc3c(c2)C(=O)N([C@H](C)CO)C[C@H](C)[C@@H](CN(C)CC2CCCCC2)OCCCC[C@H](C)O3)cc1`, 4.51%; as for `COCC(=O)n1nc(-c2ccco2)nc1NCc1cccs1`, -2.31%.
Take `O=S(=O)(c1ccc(F)cc1)N1CN(Cc2ccco2)c2nc3ccccc3nc21`: the activity change, negative = inhibition is 26.6%.

The values are drawn from PubChem BioAssay AID1259341 (Broad Institute, 2017).
